# Experimental data from ChEMBL document CHEMBL3988442, “University of Dundee, Small-Polar-MMV Screening Library” (2021).
# In all, about 48,000 compounds went through this assay and about 13,000 (27%) showed an effect of 50% or more. Some of the results follow.
# System: Wolbachia pipientis
# Test: Anti-Wolbachia Cell-Based Screen
# Format: functional
# Parameters: scale not given: in the data most compounds retested in dose-response had high values
# Settings: 5 µM
row,Compound,Percent Effect [%]
1,Cc1nc(C)n(CC2CN(CCc3cccs3)CCO2)n1 (stereo not drawn),-47.87
2,Cc1ccc(S(=O)(=O)Cc2noc([C@@H]3C[C@@H](O)CN3C(C)C)n2)cc1,-1.954
3,COc1cccc(S(=O)(=O)CCN2CCCCC2)c1,0.4821
4,COCc1ncn2c1CN(C(=O)c1cccc3cccnc13)CC2.O=C(O)C(F)(F)F,103
5,CNc1cnc(CC2COCCN(Cc3cccc(C)n3)C2)cn1 (stereo not drawn),107
6,Cn1ccnc1CN1CCN(CC(O)c2cc(F)ccc2F)CC1 (stereo not drawn),92.89
7,CN(Cc1ccccc1)CC1(O)CCCN(CC(C)(C)C)C1=O (stereo not drawn),2.381
8,CCc1nc(NC2CCN(CC(=O)NC3CC3)CC2)c2cnn(C)c2n1,85.47
9,CS(=O)(=O)N1CCCC12CCCN(S(=O)(=O)c1cc(F)cc(F)c1)C2 (stereo not drawn),-5.366
10,CCOCCN1CCN(Cc2nnc(C3CC3)o2)CC1,-12.93
11,CN(Cc1ccccc1)CC1CC2(CO1)CN(c1nncs1)C2 (stereo not drawn),4.017
12,CCn1nc(C)cc1S(=O)(=O)N1CCC2(CC(=O)NC2=O)C1 (stereo not drawn),-2.488
13,Cc1nc(C2CCCN2CCOCC2CC2)no1 (stereo not drawn),95.01
14,CN1CCCC2(CCN(c3cccc(C#N)n3)C2)C1=O (stereo not drawn),8.303
15,Cn1cc(C(=O)N[C@@H]2CN(Cc3cccs3)[C@@H]3CCCO[C@@H]32)cn1.O=C(O)C(F)(F)F,-10.01
16,O=C(NCc1nnc2ccccn12)N1CCOC(c2cccs2)C1 (stereo not drawn),-3.405
17,Cc1nc(C)c(C)c(NCCSCc2[nH]cnc2C)n1,-16.36
18,CSC1(CNC(=O)NC(C)c2ccc(F)c(F)c2)CCOCC1 (stereo not drawn),-14.87
19,CCn1cc(CN2CCC(c3[nH]ncc3S(C)(=O)=O)C2)cn1 (stereo not drawn),105.5
20,Cc1nc(O)cc(CN2C[C@H](NS(=O)(=O)N(C)C)[C@@H](C3CC3)C2)n1,-8.548
21,Cc1cc2n(n1)CC(CNC1CCN(C(=O)c3ccco3)CC1)CN2 (stereo not drawn),7.634
22,CS(=O)(=O)NC1CC2(CCN(CC3CC3)CC2)Oc2ccccc21.O=C(O)C(F)(F)F (stereo not drawn),88.61
23,COc1cc(N2C[C@@H]3COC[C@]3(COc3ccccn3)C2)ncn1.O=C(O)C(F)(F)F.O=C(O)C(F)(F)F,106
24,CNC(=O)c1ccc(CNC(=O)c2ccc(Cl)cc2F)cc1,6.561
25,CNS(=O)(=O)c1cccc(CNC(=O)c2c(C)oc(C)c2C)c1,20.61
26,CN(C1CCCCC1)S(=O)(=O)N1CCN(Cc2ccon2)CC1,-9.326

row,Compound,Percent Effect [%]
1,Cc1cc(C)cc(-c2cccc(CC3(C(=O)O)CCOCC3)c2)c1,-21.94
2,CC1(C)OC(=O)N(CCCC(=O)c2ccc(F)cc2)C1=O,116.7
3,Cc1noc(C)c1CN(C)CCc1nc(-c2cccc(Cl)c2)no1,0.3419
4,c1cnc(-c2nc(CN3CCOC(Cn4cncn4)C3)cs2)nc1 (stereo not drawn),0
5,O=C1N(Cc2cccc(F)c2F)CCCC1(O)CNCc1ccccn1 (stereo not drawn),-29.29
6,O[C@]12CC[C@H](CC1)N(Cc1ccc(F)cc1)C2CN1CCOCC1 (stereo partly drawn),104
7,CCOc1ccc(S(=O)(=O)NC(=O)c2c(C)noc2C(C)C)cc1,3.193
8,COc1ccc(CN2Cc3cn(C)nc3C(COCC3CC3)C2)cc1 (stereo not drawn),10.23
9,CCOCC(=O)N1CCC2(CC1)COCCN2CCOC.O=C(O)C(F)(F)F,1.249
10,CSCC(CCO)Nc1cccc(C(F)(F)F)n1 (stereo not drawn),-4.466
11,O=C(c1ncoc1C1CCCO1)N1CCC2(CCCCC2)CC1 (stereo not drawn),-6.426
12,CCc1ccc(S(=O)(=O)N2CC[C@@](O)(CCOC)[C@H](C)C2)cc1,-34.1
13,O=C(NCc1ccoc1)NC1CCN(c2ncccn2)CC1,15.54
14,CCc1ccc(CN2CCC3(CC(C(=O)NCC(C)C)=NO3)C2)o1 (stereo not drawn),102
15,CN(Cc1c(F)cccc1Cl)C(=O)CN(C)C1CCc2ccccc21 (stereo not drawn),-6.423
16,O=C(O)C(F)(F)F.O=C(c1ccoc1)N1CCCC2(CCC(=O)N2Cc2cccnc2)C1 (stereo not drawn),-3.168
17,COCCN1C(=O)[C@H]2CC[C@@H]1CN(C(=O)Cc1ccc(O)c(Cl)c1)C2,12.68
18,O=C(CN1CCS(=O)(=O)CC1)NCc1cccc(Br)c1,-5.799
19,CCc1nc(C)c([C@H]2CN(C)C[C@@H]2C(=O)NCc2ccccn2)[nH]1,-14.52
20,CC1(C)CNC(=O)c2nc(-c3nnc(-c4ccccc4)[nH]3)[nH]c2C1,3.309
21,O=C1CCCCCN1CCC(=O)N1CCCC(c2ccn[nH]2)C1 (stereo not drawn),2.164
22,COc1ccc(C(C)NC(=O)NCCc2ccc(C)nc2)c(OC)c1 (stereo not drawn),8.171
23,COc1cc(C(=O)NCCc2ccc(OC)c(OC)c2)on1,-10.92
24,CCn1c(CN(C)C)nnc1C1CCN(Cc2cnc(C)nc2)CC1,-9.341
25,OCc1cccc(CNCc2cccc3c2OCCO3)c1,91.71
26,Cc1cc(C)n(CC2CCCN2C(=O)c2cnccn2)n1 (stereo not drawn),101.9

row,Compound,Percent Effect [%]
1,Fc1cccc(Nc2nc(N3CCCC3)nc3c2CNCC3)c1,142.6
2,Cc1ccccc1CCCN(Cc1ccccn1)S(C)(=O)=O,19.14
3,CCc1ccc(CN2CCCC(CO)(CCOC)C2)cc1 (stereo not drawn),-6.434
4,NC(=O)C1CN(C(=O)Nc2ccc(SC(F)(F)F)cc2)CCO1 (stereo not drawn),111.1
5,c1coc(CN2CCn3c(CN4CCOCC4)nnc3C2)c1,0.1546
6,CN1Cc2ccccc2CC2(CCN(c3ncccn3)CC2)C1=O,-6.777
7,CN1CCN(C2CCN(Cc3noc(C(C)(C)C)n3)CC2)C1=O,10.06
8,CC(C)=CCN1CC2(CCN(Cc3cccc(C#N)c3)CC2)CC1=O,0.9714
9,CC(O)(CN1CCN(CCO)CC1)c1cccc(C(F)(F)F)c1 (stereo not drawn),117
10,Cn1c(Cn2cccn2)nnc1C1CCCN(c2ccncc2F)C1 (stereo not drawn),5.271
11,Cc1cc(N2CCC3(CCC(=O)N(CCO)C3)CC2)nc(N(C)C)n1,21.48
12,CC(C)n1cnc(-c2nc(C(=O)NC3CC3)c3ccccn23)c1,100.7
13,CC(C)c1cc(N2CCC[C@H](N)C2)n2nccc2n1,19.12
14,Cc1noc(C)c1CN1CCC2(CC1)CCN(C(=O)c1cscn1)C2.O=C(O)C(F)(F)F,-11.08
15,CN(C)CCn1c2c(ccc1=O)CCN(C(=O)c1cccs1)CC2.O=C(O)C(F)(F)F,111.2
16,CN(Cc1ccco1)C(=O)CN1C(=O)c2ccccc2C1=O,72.08
17,O=C(Cc1cc2c(cc1Br)OCCO2)NC1CCS(=O)(=O)C1 (stereo not drawn),-27.59
18,COc1ncc(CN2CCOC(Cc3cccc4ccccc34)C2)cn1 (stereo not drawn),-6.808
19,CC1=Nc2c(c(=O)[nH]n2C(C)C)C(c2cccs2)S1 (stereo not drawn),-8.42
20,O=C1COC2(CCN(Cc3ccncc3)CC2)CN1CC1CC1,-5.616
21,O=C(O)C(F)(F)F.O=C1NC2(CCN(CCO)CC2)CC1c1ccccc1 (stereo not drawn),-11.42
22,COc1ccc(CC(=O)N(C)Cc2nnc3ccccn23)cc1,2.883
23,Cc1cc2c(cc1C(=O)N1CCC3(CC(=O)NC3=O)C1)OCCO2 (stereo not drawn),-6.886
24,CC(C)(C)C(=O)NC[C@H]1Cn2c(-c3ccccc3)cnc2CO1,-8.442
25,CC(C)(C)C(=O)N1CCC(c2nc(O)cc(-c3ccccn3)n2)CC1,-20.96
26,O=C(CC1CC1)N[C@@H]1CN(C(=O)c2ccsc2)C[C@@H]2CCCO[C@@H]21,100.4

row,Compound,Percent Effect [%]
1,Cc1cnccc1NCCn1ccnc1C1CCOC1 (stereo not drawn),-4.825
2,CC(C)(C)CC(=O)Nc1ccc(S(C)(=O)=O)nc1,8.515
3,O=C(c1cnc(OCC(F)(F)F)c(Cl)c1)N1CCc2ccc(O)cc2C1,-3.134
4,O=C(O)C(F)(F)F.O=C1CC2(CCCCN2C(=O)Cc2ccccc2)CN1c1cccnc1 (stereo not drawn),-0.631
5,COc1cccc2c1OCC(C(=O)N1CCN(CCS(C)(=O)=O)CC1)C2 (stereo not drawn),-9.844
6,CCOCc1cccc(NC(=O)C2COCCO2)c1 (stereo not drawn),8.112
7,CCn1cc(CN2CCCN(C(=O)c3cc(C)no3)CC2)cn1,149.7
8,CCCN1CCC(NCc2cccc(CN3CCOC(C)C3)c2)CC1 (stereo not drawn),27.7
9,CN(CC1CCOC1)c1ccc(Br)cn1 (stereo not drawn),73.32
10,Cc1cc(C(=O)N2CCCC(c3nccn3Cc3ccncc3)C2)no1 (stereo not drawn),10.63
11,Cc1cc(C(C)NC(=O)CCn2nnc3ccccc3c2=O)c(C)o1 (stereo not drawn),5.131
12,N#Cc1nccnc1N1CCC(CSc2ccccc2)C1 (stereo not drawn),-2.144
13,CCOC(=O)C1CN(C(=O)COC)Cc2ncn(CC)c21 (stereo not drawn),-5.507
14,O=C1NCC(C(=O)Nc2ncc(Cc3ccc(F)cc3F)s2)N1 (stereo not drawn),122.8
15,Cn1cc(CN2CCCC(CCCc3ccccn3)(C(N)=O)C2)cn1 (stereo not drawn),84.15
16,CC(C)N(C)C(=O)C1=NOC2(CCN(C(=O)c3ccccn3)C2)C1 (stereo not drawn),12.65
17,Cc1cc(N2CCCC2c2nnc3n2CCCCC3)nc(C)n1 (stereo not drawn),112.6
18,COc1cccc(CN2CCCCC2CN2CCOCC2)c1F (stereo not drawn),24.12
19,COCCC(=O)N(Cc1ccccn1)Cc1ccccc1C,13.85
20,Cn1nccc1C1CCN(Cc2ccn(-c3ccccc3)n2)CC1,-5.293
21,CCN(C(=O)CCn1cccn1)C1CC1,0.4672
22,COc1ccc(CN2CC[C@H]3[C@H](CO[C@H]3CNC(=O)N(C)C)C2)cc1.O=C(O)C(F)(F)F,1.388
23,CC(C)c1cc(C(=O)N2CCN(Cc3ccc(C#N)cc3)CC2)n[nH]1,1.28
24,O=C(NCc1ccncc1)c1nc2c(o1)CN(C(=O)c1cccnc1)C2.O=C(O)C(F)(F)F.O=C(O)C(F)(F)F,0.8995
25,CCc1nnc(N2C[C@@H](CN(C)CCO)[C@@H](CO)C2)s1,-3.241
